Results on 34 compounds are retold here after PubChem BioAssay (NCATS).

Molecules are shown by their SMILES. Records with an inconclusive call do not appear. A number with no mark means an inactive call. Calls follow the shape of the dose curve; as a rule, active = well fitted activation curve with a large enough effect; inconclusive = small, poorly fitted or top-dose-only effect; inactive = flat fitted curve, though single readings scatter.

The assay in a line: Primary redox qHTS assay for identification of artifact compounds. (AID 1845223).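 Also: 0% = DMSO and 100% = reference compound.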 As to conditions: Amplex Red/HRP redox cycling with DTT, fluorescence; series mostly up to 53.8 µM; redox activity (% of DA3003): at the top concentration. In short, it runs like this:
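Redox-cycling detection via DTT (250 uM final) oxidation coupled to Amplex Red (25 uM)/HRP (250 mU/mL) in HBSS. 15 min preincubation plus 30 min after DTT, room temperature. Ex/Em 525/598 nm; 4-parameter Hill fit against DMSO and 10 uM DA3003.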
On the technique in general: In qHTS, concentration-response curves come from the screen itself.
`C=C1C(=O)O[C@@H]2C/C(C)=C\C(=O)/C=C(\C)[C@@H](OC(=O)/C(C)=C\C)[C@H](O)[C@@H]12`: the “redox activity (% of DA3003)” value is 5.28%.
As to `OC1CCC(Nc2ncc3nc(Nc4c(F)cc(F)cc4F)n([C@H]4CCOC4)c3n2)CC1` (some centres undefined), the “redox activity (% of DA3003)” value was -2.9%.
`CC(=O)O[C@H]1C(=O)[C@@]2(C)[C@H]([C@H](OC(=O)c3ccccc3)[C@]3(O)C[C@H](OC(=O)[C@H](O)[C@@H](NC(=O)c4ccccc4)c4ccccc4)C(C)=C1C3(C)C)[C@]1(OC(C)=O)CO[C@@H]1C[C@@H]2O`: the redox activity (% of DA3003) was 1.32% [at 11.5 µM].
Consider `COc1ccc2c(OC)c3ccoc3nc2c1OC`, for which the “redox activity (% of DA3003)” value was 6.27%.
With `CC(c1ncncc1F)C(O)(Cn1cncn1)c1ccc(F)cc1F` (centres undefined), the “redox activity (% of DA3003)” value is -5.79%.
As to `Cc1c(C(=O)Nc2ccc(N3CC(C)OC(C)C3)nc2)cccc1-c1ccc(OC(F)(F)F)cc1` (centres undefined), the “redox activity (% of DA3003)” value was -6.04%.
For `C=CC(C)(C)c1[nH]c2cc3c(cc2c1CC1NC(=O)C2=CCCN2C1=O)C=CC(C)(C)O3` (centres undefined) the value was 19.3% [at 25.6 µM]; for `C=C1C(OC(C)=O)CCC2(C)CC3(OC)OC(=O)C(C)=C3CC12` (centres undefined), 1.03%; for `COC(=O)N[C@H](C(=O)N1[C@@H]2CC[C@@H](C2)[C@H]1c1nc2ccc(-c3ccc4c(c3)C(F)(F)c3cc(-c5cnc([C@@H]6CCC7(CC7)N6C(=O)[C@@H](NC(=O)OC)C(C)C)[nH]5)ccc3-4)cc2[nH]1)C(C)C`, -1.11% [at 25.6 µM].
Consider `C=C[C@H]1CN2CC[C@H]1C[C@@H]2C(O)c1ccnc2ccc(OC)cc12` (some centres undefined), for which the “redox activity (% of DA3003)” value was -8.2%.
In the case of `COc1ccc(-n2[nH]c(=O)c3[nH]c4cc(Cl)ccc4c(=O)c3c2=O)c(C)c1`, the “redox activity (% of DA3003)” value is -2.78%.
Turning to `Cc1cn(C2C=CC(CO)O2)c(=O)[nH]c1=O` (centres undefined), the “redox activity (% of DA3003)” value is -1.93%.
Regarding `FC(F)(F)c1cc(-c2ncn(/C=C\c3nnco3)n2)cc(C(F)(F)F)c1`, the “redox activity (% of DA3003)” value is -2.01%.
Then `CC1(c2nc3c(C(N)=O)cccc3[nH]2)CCCN1` (centres undefined), with -6.12%; and `Cn1nc(C(C)(C)C)cc1C(=O)NC(Cc1cccc(Cl)c1)C(=O)NCC#N` (centres undefined), with 4.4%.
For `CC1(C)CCCC2(C)C(CO)C(CO)=CCC12` (centres undefined) the value was 3.25%; for `COc1ccc(C2COc3cc(O)ccc3C2)c(O)c1` (centres undefined), -17.2%; for `O=[N+]([O-])c1cn2c(n1)OCC(OCc1ccc(OC(F)(F)F)cc1)C2` (centres undefined), 13.1%.
Turning to `NC(=O)C(CCC(F)(F)F)N(Cc1ccc(-c2ncon2)cc1F)S(=O)(=O)c1ccc(Cl)cc1` (centres undefined), the “redox activity (% of DA3003)” value was 2.86%.
`CON(C)C(=O)[C@H](O)[C@H](Cc1ccccc1)NC(=O)c1cc2cc(Cl)ccc2[nH]1`: the “redox activity (% of DA3003)” value was -0.0274%.
Then `Cc1ccc(F)cc1C(=O)Nc1ccc(C(=O)N2Cc3cccn3Cc3ccccc32)c(Cl)c1`, with 1.43%; and `COC(=O)CC1CC(c2ccc(O)cc2)=NO1` (centres undefined), with -5.57%.
Take `CS(=O)(=O)NCC1CCC(Nc2nc3c(s2)CCSc2ccccc2-3)CC1` (centres undefined): the “redox activity (% of DA3003)” value is 7.22%.
As for `O=C(Nc1ccc(Cl)cc1F)c1ccccc1O`, the “redox activity (% of DA3003)” value was -6.14%.
With `COc1cc2c3c(cc4ccccc4c3c1O)NC2=O`, the “redox activity (% of DA3003)” value is -8.2%.
For `CN=C(N)NCCCCC/C=C(/C)CC(C)C1OC(=O)C(C)C(O)/C=C/C(C)C(O)CC(O)C(C)C(O)CCC(C)C(O)CC2(O)OC(CC(OC(=O)CC(=O)O)CC(O)CC(O)C(C)C(O)/C(C)=C/CCC1C)CC(O)C2O` (centres undefined) the value was -4.57% [at 11.5 µM]; for `CNC(C)C(=O)NC(C(=O)N1CCCC1c1nc(C(=O)c2ccc(F)cc2)cs1)C1CCCCC1` (centres undefined), 12.6%.
Then `COc1ccc([C@@]2(O)c3c(ccc4c3OC(C)(CCC=C(C)C)C=C4)NC(=O)[C@@H]2OC)cc1` (some centres undefined), with 12.4% [at 25.6 µM]; and `Cc1cc(C)c2c(N)c(C(=O)NCc3ccc(Cl)cc3)sc2n1`, with -4.61%.
Turning to `OCC1OC(Oc2cc(O)cc(/C=C/c3ccc(O)cc3)c2)C(O)C(O)C1O` (centres undefined), the “redox activity (% of DA3003)” value is -14%.
With `Cn1nnc(-c2ccc(-c3ccc(N4C[C@H](COP(=O)(O)O)OC4=O)cc3F)cn2)n1`, the “redox activity (% of DA3003)” value is -0.222%.
`OC/C=C/c1ccc(O[C@@H]2O[C@H](CO)[C@@H](O)[C@H](O)[C@H]2O)cc1`: the “redox activity (% of DA3003)” value is -0.253%.
For `COc1cc2oc(-c3ccc(O)cc3O)cc2c(OC)c1CC=C(C)C`, the “redox activity (% of DA3003)” value was -2.19%.
Take `C=C1CCC2C(C)(C)CCC[C@]2(C)[C@H]1C/C=C(\CO)C(=O)C(=O)O` (some centres undefined): the “redox activity (% of DA3003)” value was 17.9%.
